Screening results from PubChem.
ELG1 genotox – genotoxicity induction in ELG1-luciferase HEK293T cells; hit rate 1.3% among 330,000; Potency, µM (doses to about 46 µM), inactives show top-dose activity change, positive = activation, usual class: activators; HEK293T ELG1-luciferase reporter, luminescence, 16 h; AID 504466; note: % of control where 0% means no effect; nearly all actives have a fitted effect of over 60% in size
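Quantitative HTS format in 1536-well plates. HEK293T ELG1-luciferase reporter cells receive test compound and are incubated 16 hr at 37 °C, 5% CO2; ONE-Glo added, 30 min room temperature, then luminescence read.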
FLuc modulator – firefly luciferase modulation, counter-screen for miR-21 project; P08659; purified FLuc, Km substrates, luminescence inhibition; Potency, µM (highest dose often 57.5 µM), for inactives: at the top dose activity change, negative = inhibition, actives largely listed as inhibitors; hit rate 6.9% among 360,000;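 note: plate controls were vehicle for no effect and reference inhibitor for full effect; nearly all actives have a fitted effect of over 55% in size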
Target sequence (P08659 whole entry, looked up): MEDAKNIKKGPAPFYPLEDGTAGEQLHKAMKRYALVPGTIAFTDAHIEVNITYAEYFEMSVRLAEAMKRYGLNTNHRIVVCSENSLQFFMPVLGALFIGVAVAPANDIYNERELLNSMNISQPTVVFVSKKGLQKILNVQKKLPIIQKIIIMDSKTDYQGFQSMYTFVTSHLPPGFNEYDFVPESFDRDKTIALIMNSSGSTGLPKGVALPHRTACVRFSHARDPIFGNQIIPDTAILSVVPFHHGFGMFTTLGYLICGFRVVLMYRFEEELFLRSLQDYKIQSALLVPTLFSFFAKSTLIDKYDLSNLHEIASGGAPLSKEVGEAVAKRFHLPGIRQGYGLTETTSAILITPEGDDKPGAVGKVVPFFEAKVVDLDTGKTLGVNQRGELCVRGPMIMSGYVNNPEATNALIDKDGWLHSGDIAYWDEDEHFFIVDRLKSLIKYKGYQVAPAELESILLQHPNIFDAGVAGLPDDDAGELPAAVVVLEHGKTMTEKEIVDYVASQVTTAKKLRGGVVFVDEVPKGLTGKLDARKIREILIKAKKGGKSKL
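Biochemical qHTS of compounds, final roughly 60 µM downward over six points, against 10 nM purified firefly luciferase using Km concentrations of substrates (10 uM D-luciferin, 10 uM ATP) in Tris acetate pH 7.5 buffer; luminescence output.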
KinaseGlo FLuc – Kinase-Glo luciferase inhibition (counter-screen) | Kinase-Glo luciferase, ATP luminescence, 8 min | hit rate 0.28% among 200,000 | Potency, µM (highest dose often 38.3 µM), without a hit: at the highest dose activity change, negative = inhibition, hits mostly inhibitors | Q27757 | AID 1379; note: % is set by controls: 0 for no effect and ±100 for the full control effect; nearly all actives have a fitted effect of over 60% in size
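Kinase-Glo luciferase light output from ATP and luciferin was measured with 10 uM ATP, within the enzyme's linear range. Buffer: 50 mM imidazole pH 7.2, 50 mM KCl, 7 mM MgCl2, 0.01% Tween 20, 0.05% BSA; luminescence read after 8 min at ambient temperature.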
SMN2 splice up – enhancers of SMN2 splice variant expression | Potency, µM (series often up to 46.1 µM), without a hit: at the top dose activity change, positive = activation, usual class: activators | HEK293 SMN2-luciferase splicing reporter, luminescence, 30-36 h | hit rate 2.8% among 210,000; note: % of control where 0% means no effect; nearly all actives have a fitted effect of over 55% in size
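HEK293 cells carry an SMN2 […]–luciferase reporter in which exon 7 inclusion puts luciferase in frame. Cells were plated 10-12 h before compound addition, then incubated 30-36 h at 37C. ONE-Glo luminescence was read; sodium butyrate at 4.5 mM final served as control.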
Rab9 prom act – activators of Rab9 promoter. AID 485297. Potency, µM (doses to about 9.22 µM), for the others: at the highest dose activation, negative = inhibition, usual class: activators. hit rate 2.8% among 320,000. Huh7 Rab9 promoter-luciferase reporter, luminescence, 24 h; note: % of control where 0% means no effect; nearly all actives have a fitted effect of over 60% in size
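Huh7 cells stably carrying a Rab9 promoter-luciferase reporter, 1500 cells per well in OP-MEM I with 10% FBS, treated with compound 24 hours at 37C. Luciferase activity read by luminescence after 10 minutes with Amplite reagent.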
NPC1 prom act – activates the NPC1 promoter | Huh7 NPC1 promoter luciferase reporter, 24 h | AID 485313 | hit rate 2.4% among 320,000 | Potency, µM (doses to about 9.22 µM), for inactives: at the highest dose activation, hits mostly activators; note: % of control where 0% means no effect; nearly all actives have a fitted effect of over 60% in size
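Luciferase expression driven by the NPC1 promoter was measured in stably transfected Huh7 cells after a 24 h compound incubation, using a luciferase reagent and a luminescence read.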
Active calls of the source: *; ? = inconclusive; . = no result given; [ ] = dose if it differs, or a comment. Only some compounds are listed: those with a hit (about 7.3% of all), similar ones and a draw of the others. Calls come from the whole dose curve; as a rule, active = well fitted curve in the direction sought with a large enough effect; inconclusive = small, poorly fitted or top-dose-only effect, or another doubt; inactive = no such curve, though single readings can be large; an effect the other way counts as inactive or inconclusive. Potency is the fitted concentration of half-maximal effect.

SMILES	ELG1 genotox	FLuc modulator	KinaseGlo FLuc	SMN2 splice up	Rab9 prom act	NPC1 prom act
CCOc1ccc2nc(N3CCC(C(=O)N4CCN(c5ccccn5)CC4)CC3)sc2c1	7.3µM*	11µM*	4%	-86%	-15%	-1%
CCCCc1nn2c(=O)cc(CN(CC)c3ccccc3)nc2s1	.	-12%	.	.	.	.
CCOC(=O)c1c(-c2ccc(C)cc2)csc1NC(=O)c1cc(=O)c2cc(C)cc(C)c2o1	.	5%	.	.	.	.
O=C(O)CN1C(=O)/C(=C\c2cccc(OCc3ccccc3F)c2)SC1=S	5%	21µM*	.	.	-3%	8%
Cc1[nH]n(-c2ccccc2)c(=O)c1/C=N/O	1%	-16%	-3%	-20%	15%	0%
CN(C)c1ccc(C(=O)/C=C/c2ccco2)cc1	?	0.38µM*	-12%	13µM*	2.8µM*	3.2µM*
O=C(Nc1nc2ccccc2s1)c1ccccc1	1µM*	1.7µM*	?	3.5µM*	0.45µM*	1µM*
COc1ccc(Cl)cc1NC(=O)CSc1c2c(nc3ccccc13)CCC2	.	-10%	.	-16%	.	.
COc1ccc(/C=N/NC(=O)c2cc(C)n(-c3ccccc3)c2C)cc1OC	7%	8.5µM*	-3%	17%	22%	-20%
CCC(C)NC(=O)CSc1nc2cc3c(cc2c(=O)n1Cc1ccc(C(=O)NCCc2ccc(OC)c(OC)c2)cc1)OCO3 (stereo unspecified)	.	0%	.	.	.	.
Fc1ccc2c(Cl)c(-c3nnc(-c4cccs4)o3)sc2c1	0.65µM*	0.19µM*	-9%	4.5µM*	0.56µM*	1.4µM*
CCOc1ccc(-c2cc(C(=O)Oc3ccc(C#N)cc3)no2)cc1	.	-1%	.	.	.	.
COc1ccccc1NC(=O)Nc1cccc(NC(C)=O)c1	3%	?	.	.	-7%	2%
O=C(Nc1nnc(-c2cc(Cl)ccc2Cl)o1)c1ccco1	?	6µM*	.	.	19%	16%
Clc1cccc(-c2nc(-c3ccccn3)no2)c1	?	0.34µM*	?	0.71µM*	0.1µM*	0.32µM*
Cc1oc2c(c1C(=O)Nc1cccc(C(=O)O)c1)CCCC2	?	19µM*	-1%	14%	?	?
CCCC(=O)Nc1nc(C)c(-c2csc(Nc3ccccc3C)n2)s1	-5%	?	1%	12%	1%	0%
Cc1ccccc1/C=N/Nc1nc2ccccc2[nH]1	-10%	11µM*	2%	.	3.5µM*	?
CC(=O)NCCC(=O)Nc1nc2ccc(Oc3ccccc3)cc2s1	3.7µM*	6.7µM*	.	.	0.89µM*	1.4µM*
NC(=O)C1CCN(C(=O)c2cc3c(s2)CCCC3)CC1	15%	-14%	.	.	1.4µM*	1.8µM*
CC(C)c1ccc(C(=O)Nc2cccc3cccnc23)cc1	.	9.5µM*	.	8%	.	.
OCC1O[C@@H](OC2C(O)C(CO)O[C@@]2(CO)O[C@@H]2OC(CO)C(O)C(O)C2O)C(O)C(O)C1O (stereo partly specified)	.	.	-1%	-2%	.	.
Cc1cc(Cl)ccc1OCc1cc(=O)n2c3c(sc2n1)CCCC3	.	-4%	.	-6%	.	.
S=C(Nc1ccc2c(c1)OCCO2)Nc1ccc2c(c1)OCO2	?	17µM*	-3%	?	4µM*	?
Cn1cccc1/C=C1\CC(C(C)(C)C)C/C(=C\c2cccn2C)C1=O (stereo unspecified)	-14%	-1%	13%	-28%	-19%	-23%
SMILES	ELG1 genotox	FLuc modulator	KinaseGlo FLuc	SMN2 splice up	Rab9 prom act	NPC1 prom act
COC(=O)c1ccc(C2OCC(C)(C)CO2)cc1	19%	27µM*	-2%	?	?	?
COc1cc(C2Nc3ccccc3-c3nnc(SCc4ccc(C)cc4)nc3O2)cc(OC)c1O (stereo unspecified)	.	?	.	-5%	.	.
COc1cc(/C=C2\C(=O)N(c3ccc(NC(C)=O)cc3)N=C2c2ccccc2)ccc1O	6%	17µM*	-12%	5%	-6%	-1%
Cc1ccc(NC(=O)CSc2nnc3nc(C)cc(C)n23)cc1	.	-5%	.	-3%	.	.
CC(C)(C)OC(=O)N/N=C\c1cccnc1	-13%	11µM*	-10%	.	?	21%
Cc1cccc(CC2C(=O)Nc3ccccc32)c1 (stereo unspecified)	.	-2%	.	.	.	.
CCc1ccc(NC(=O)C(=O)N/N=C(\C)CC(=O)Nc2ccc(OC)cc2)cc1	6%	?	-2%	1%	-1%	0%
Nc1ccc(-c2nc3ccc(C(=O)O)cc3s2)cc1	?	0.21µM*	-15%	.	-43%	-39%
O=C(Nc1ccccc1)c1cnc(N2CCCCC2)c2ccccc12	.	-17%	.	.	.	.
CCOC(=O)N1CCC(NC(=O)c2ccc3c(c2)N(Cc2ccc(F)cc2)C(=O)c2ccccc2S3(=O)=O)CC1	.	-4%	.	5%	.	.
Cc1ccc(O)c(-c2cc(-c3cccc(F)c3)n[nH]2)c1	10%	?	-4%	?	-9%	-3%
O=C(COc1ccccc1F)N/N=C1\CCCc2ccccc21	?	15µM*	.	.	?	?
O=C(N/N=C/c1ccccc1)c1sccc1OCc1ccc(F)cc1	2%	19µM*	-6%	-17%	0%	-2%
c1ccc(CSc2ccc(-c3cccnc3)nn2)cc1	13%	21µM*	-3%	?	?	?
Oc1ccccc1-c1cc(C(F)(F)F)[nH]n1	-6%	-10%	.	.	1%	-4%
Cc1ccccc1OCc1nnc(SCC(=O)Nc2ccc3c(c2)oc2ccccc23)n1C	?	-13%	1%	?	28%	24%
NS(=O)(=O)c1ccc(C(=O)Nc2ccc(-c3nc4cccnc4s3)cc2)cc1	?	12µM*	.	.	1.4µM*	1.4µM*
O=C(/C=C/Nc1ccc(F)c(Cl)c1)c1ccccc1	18µM*	2.4µM*	.	.	3.5µM*	?
O=C(NC1CCCC1)c1ccc2nc(-c3ccco3)c(-c3ccco3)nc2c1	-4%	13µM*	.	.	7%	0%
CCOC(=O)C1CCCCN1C(=O)CCc1c(C)nc2cc(-c3ccccc3)nn2c1C (stereo unspecified)	-13%	15µM*	-8%	-49%	-3%	9%
O=C(Cn1c(SCc2ccc(F)cc2)nc2cccnc21)Nc1ccccc1F	.	9.5µM*	.	.	.	.
Cc1cccc2c(=O)cc(CSc3ccccc3NC(=O)C(C)(C)C)[nH]c12	.	-7%	.	.	.	.
CC(=O)c1cccc(NC(=O)c2ccco2)c1	3%	0%	-8%	-2%	0%	2%
CC(C)(C)C1CCc2c(C(=O)NNC(=O)/C=C/C(=O)O)csc2C1 (stereo unspecified)	-1%	24µM*	-1%	4%	6%	-1%
CC(=O)Nc1cccc(Oc2ccc(-c3noc(C)n3)cc2)c1	9.2µM*	12µM*	3%	10µM*	1.6µM*	3.2µM*
